Results reported in the supplement of paper PMC6555819.

How the values were obtained:
Experiment in all cases: PBM binding z-score (relative to random genomic background probes); higher = stronger binding; sequences stand for … in GC…GCGATTGACAGCGTAGAATGAAGG
[1] = tested on: RARb homodimer (NR concentration 270 nM)
How it was run: (§1)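 The probes on custom Agilent 4×180K protein-binding microarrays were double-stranded, with 34-nt variable regions bearing direct-repeat seeds, single-nucleotide variants, half-site ablations and random human genomic background sequences. Incubation lasted 1 h with ligand-free nuclear receptor dimers in PBS pH 7.4, 2% milk, 0.02% Triton X-100, 1 mM DTT, 0.2 mg/mL BSA and 0.4 mg/ml salmon testes DNA. Antibodies against each partner (one per run) detected bound dimers, and fluorescence scans were regression-normalized. Binding z-scores take the random background probes as reference.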

[2] = tested on: RARg:RXRa (NR concentration 270 nM, RXRa partner concentration 90 nM)
How it was run: as §1

[3] = tested on: RARg homodimer (NR concentration 270 nM)
How it was run: as §1

[4] = tested on: RXRa DBDmut IVT, anti-RXR (DBD mutation: RXRa K156A/R161A, NR concentration 90 nM)
How it was run: as §1

[5] = tested on: RXRa homodimer (NR concentration 180 nM)
How it was run: as §1

[6] = tested on: THRa:RXRa (NR concentration 90 nM, RXRa partner concentration 90 nM)
How it was run: as §1

[7] = tested on: THRa homodimer (NR concentration 90 nM)
How it was run: as §1

[8] = tested on: VDR homodimer (NR concentration 270 nM)
How it was run: as §1

Sequence | PBM binding z-score [1] | PBM binding z-score [2] | PBM binding z-score [3] | PBM binding z-score [4] | PBM binding z-score [5] | PBM binding z-score [6] | PBM binding z-score [7] | PBM binding z-score [8]
TCCAGCAGGCCAGAGGGTCACTCAAGAGGTACGG | 2.93 | 2.61 | 1.71 | 0.301 | 2.29 | 1.7 | -0.473 | 0.227
TATTGTAGATCAGCAGGTTAAGAAAGCTGGCCAA | -0.28 | -0.0508 | 0.00581 | -1.23 | 0.171 | 0.0661 | -0.952 | -0.39
GGTTACGGGTCAAAGGTTATAGCATGAATAGAAT | 3.44 | 6.91 | 4.71 | 1.89 | 9.23 | 4.06 | 0.33 | 1.64
ATCTTTAGGTAAAGTTCAGTGAAAGATCGATAGA | 2.48 | 1.99 | 2.45 | 1.71 | 1.15 | 1.52 | 0.0896 | 1.95
CTACCAAGGTGAACCAGGTCGTTGATTACTATTC | 1.75 | 1.44 | 1.26 | 0.903 | 1.76 | 3.09 | 1.85 | 1.28
ACTACTAGTTGACTTAGGGCAACCGATACGACGC | 0.824 | 0.463 | 0.625 | 0.495 | 0.508 | 1.32 | 0.683 | 0.273
AGTCAAAGTTCCGGACGAGGTAACGTAAAGCACG | 0.173 | 0.181 | 0.277 | -0.303 | 0.201 | 1.62 | 0.886 | -0.0573
CCTATTGGGCCATTCAGAGGTCATTGATCATATG | 4.13 | 4.69 | 3.34 | 1.48 | 3.41 | 3.37 | 1.54 | 3.79
TCATGTAGGTAAATGCTAGGTGAAAGTCCGATCT | 0.541 | 0.226 | 0.15 | 1.26 | 0.398 | 1.28 | 0.741 | 0.319
CCGAGTAGTTTATGGGGCATTCAGGCAACGGTGA | 0.512 | -0.0698 | 0.182 | 0.904 | -0.158 | 0.238 | 0.0882 | 0.37
CCTAGTTGGTAAGGAGGTCACACACCGGATATGA | 3.85 | 3.75 | 3.06 | 0.539 | 4.06 | 3.44 | 2.35 | 2.37
CCTACTAGGTCATGGTCAGCTAATCTACAGTATG | 3.34 | 3.79 | 4.21 | 1.37 | 2.66 | 2.87 | 1.53 | 0.776
CGTCAAAGTTCAACAAAGGTAACGTAAAGCACGC | 4.37 | 5.63 | 6.4 | 4.53 | 4.82 | 4.66 | 0.367 | 3.16
GCTGCTAGGTCAACTGATGGTCAGCGAAAGCTCG | 3.66 | 5.35 | 5.22 | 1.57 | 3.2 | 2.98 | 0.857 | 0.0996
TCTCGGAGGACACGAAAGGTCGGAGCTCGACATC | 2.87 | 2.45 | 2.91 | 1.02 | 1.66 | 2.7 | 0.464 | 0.287
TCATATAGGTAAACAGGTCAAAGTCCGTAAGTTA | 2.99 | 3.2 | 2.4 | 1.54 | 3.59 | 2.27 | 0.804 | 1.93
CCTCACGGGTCAAGGTTATAGCACGGGTGGTACG | 3.31 | 4.6 | 4.55 | -0.168 | 4.92 | 2.82 | 0.624 | 1.18
CGAACGAGGGCATGAGTTAATAGCAAATGCCGAT | 0.53 | 1.2 | 1.61 | 2.14 | 0.895 | 1.13 | -0.42 | 1.02

Sequence | PBM binding z-score [1] | PBM binding z-score [2] | PBM binding z-score [3] | PBM binding z-score [4] | PBM binding z-score [5] | PBM binding z-score [6] | PBM binding z-score [7] | PBM binding z-score [8]
CAGCCTAGGTCAGGGCGAGTATAGGAGGAACGTT | 2.44 | 3.08 | 3.72 | 0.0681 | 1.76 | 2.03 | 0.0582 | -0.499
GTAACGAGGGCATTCGAGTTGATAGCATGGCGAT | 0.944 | 1.34 | 1.45 | 2.91 | 0.914 | 3.18 | -0.244 | 3.97
GGAACGAGGGCATTTGAGTTGATAGCATGGCGAT | 0.691 | 1.17 | 1.29 | 3.42 | 0.881 | 3.57 | -0.202 | 3.57
ACTAGCAGGCCAAGTTTGGGCCACTCAAACAAAG | 0.113 | 0.0368 | 0.111 | -0.286 | -0.539 | 0.356 | -0.681 | -0.556
ATCGAAAGGTCGAGGCGAGTATAGAGAAAGGGAA | 1.95 | 3.9 | 3.91 | 0.625 | 4.19 | 1.83 | -0.512 | 0.276
TGTCAAAGTTCAACGGTAACGTAAGTATCCACAC | 3.79 | 5.69 | 6.35 | 4.26 | 5.2 | 1.98 | -0.415 | 3.5
AGTCTAAGTTCACTAGGTAACGTAAGATTCAGCT | 2.21 | 3.35 | 3.69 | 4.47 | 2.31 | 2.27 | 0.878 | 4.71
CGTCAAAGTTCGAGGTAACGTAACAGAAAGCAGC | 1.46 | 1.92 | 2.31 | 2.39 | 1.64 | 2.1 | 0.898 | 1.2
TAGCCTAGGTCATGGGCCAGTATGCCACGCGAAC | 3.09 | 4.15 | 4.47 | 0.363 | 3.54 | 3.07 | 1.16 | 0.214
CAAACTAGGTCACCGGAAGGTCAAACTCCGCATG | 5.43 | 8.28 | 7.24 | 2.46 | 6.33 | 4.6 | 3.44 | 4.04
AGAATGAGGTTATACGGAGATCAGGGAAGAAAGT | 1 | 1.95 | 1.1 | 1.68 | 2.26 | 2.33 | 0.836 | 0.95
CGTCCAAGTTCAAGGTCAGTGAAAGAGACTCGAA | 4.11 | 4.76 | 5.33 | 4.51 | 3.82 | 3.56 | 2.47 | 4.98
ACTATTCGTTGAGACGAGGGCAACCGATAGGTTG | 1.26 | 0.489 | 0.81 | 0.393 | 0.523 | 1.33 | 0.648 | 0.643
GCAGAGAGGTGAAACGCAGGTAACTCAGGGTGGC | 1.31 | 2.59 | 1.21 | 0.025 | 1.79 | 2.37 | 0.0883 | -0.369
TCTTGAAGATCAGCAGGTTAAGAAAGCTGGCCAA | -0.114 | -0.154 | -0.281 | 0.572 | 0.316 | -0.00481 | -1.05 | -0.317
CGTCCAAGGTCAATGCTAGGTCAGTGTAAGCATT | 5.02 | 7.55 | 7 | 3.74 | 5.35 | 4.48 | 2.75 | 3.52
CAAACTAGGTCACGACAGGTCAAAGTCGAATGAC | 4.83 | 6.43 | 6.78 | 2.05 | 6.08 | 5.05 | 2.47 | 2.23
